# Rv3671c protease – inhibitors of M. tuberculosis serine protease Rv3671c; P9WHR9; inhibition, % at 5.96 µM; hit rate 0.048% among 320,000; in the data active = inhibition above about 38%;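 also: extracellular domain of Rv3671c used as enzyme; 0% = enzyme with DMSO and 100% = no enzyme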
# Target sequence (P9WHR9 whole entry, looked up, the tested form may be a part): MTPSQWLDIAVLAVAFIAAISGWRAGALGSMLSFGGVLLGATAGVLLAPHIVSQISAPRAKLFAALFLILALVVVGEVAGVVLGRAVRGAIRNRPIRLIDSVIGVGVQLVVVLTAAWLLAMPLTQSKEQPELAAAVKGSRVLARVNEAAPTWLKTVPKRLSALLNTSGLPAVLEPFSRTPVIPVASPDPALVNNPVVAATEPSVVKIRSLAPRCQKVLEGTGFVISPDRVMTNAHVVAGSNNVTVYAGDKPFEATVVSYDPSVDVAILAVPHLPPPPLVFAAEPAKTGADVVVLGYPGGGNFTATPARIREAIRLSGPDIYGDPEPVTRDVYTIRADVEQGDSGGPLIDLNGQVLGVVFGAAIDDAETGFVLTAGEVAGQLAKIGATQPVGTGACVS
# FBA Mtb inh – inhibits M. tuberculosis FBA enzyme; purified M. tuberculosis FBA, fluorescence read-out; hit rate 2.3% among 360,000; AID 588726; P9WQA3; inhibition, % at 1 µM; in the data active = inhibition above about 27%;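 also: 0% = vehicle and 100% = reference inhibitor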
# GDH-TPI inh – counter-screen for M. tuberculosis FBA inhibitors: GDH-TPI coupled enzymes; inhibition, % at 4.8 µM; hit rate 1.2% among 360,000; AID 588335; GDH-TPI coupled enzyme counterscreen, NADH absorbance; in the data active = inhibition above about 30%;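 also: 0% = DMSO wells and 100% = wells lacking the enzyme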
# UGM FP inh – Mtb UDP-galactopyranose mutase inhibition; purified UGM, fluorescence polarization probe displacement; inhibition, % at 10 µM; P9WIQ1; hit rate 0.06% among 320,000; in the data active = inhibition above about 10%, passing the limit was not always enough
# FadD28 FP inh – M. tuberculosis FadD28 bisubstrate binding inhibition; FadD28 bisubstrate probe binding, fluorescence polarization; inhibition, % at 12.5 µM; hit rate 0.22% among 360,000; AID 588549; in the data active = inhibition above about 8.5%, passing the limit was not always enough
# Mtb hypoxia inh – Mtb hypoxia fluorescent reporter inhibition; M. tuberculosis hypoxia-regulated fluorescent reporter, fluorescence; fluorescence inhibition, % (no concentration beside the values); hit rate 0.1% among 300,000; AID 1159583; in the data active = fluorescence inhibition mostly above about 23%, no sharp cut-off; inactive = mostly below about 17%
# The depositor's hits bear a star; · = no result shown; + = active, no number. The list is not random: actives were taken first. Their share in the collection is about 3.5%.
SMILES,Rv3671c protease,FBA Mtb inh,GDH-TPI inh,UGM FP inh,FadD28 FP inh,Mtb hypoxia inh
Cc1cc(C(=O)NN=Cc2ccc(N(C)C)cc2)c2ccccc2n1,·,·,·,·,·,-3
CC(C)C(=O)Nc1ccc(-c2nc3ncccc3o2)cc1,-9,+,41*,1,-1,4
COc1ccccc1-c1c(C)oc2c(CN3CCCC(C)C3)c(O)ccc2c1=O (stereo not given),·,+,21,·,·,-3
COc1ccc(/C=N/NC(=O)c2ccc(Cn3cc([N+](=O)[O-])cn3)o2)cc1O,-2,0,37*,1,-3,·
CCOCC(=O)Nc1ccc(-c2cn3cccnc3n2)cc1,-3,+,27,0,-2,-9
CCOC(=O)c1nc2sc(C)c(C)c2c(=O)[nH]1,2,126*,14,-1,-3,4
COc1ccc(/C=C/C(=O)NC(=S)NNC(=O)Cc2cccs2)cc1OC,-6,6,38*,1,1,·
O=C(CCn1cnc(-c2ccccc2)c1-c1ccccc1)NN=Cc1ccccc1O,·,·,·,·,·,-1
CCOC(=O)C1C2COc3ccccc3C2N2C(=O)N(c3ccc(Cl)cc3)C(=O)[C@@]12C (stereo not given in full),·,·,·,·,·,8
Cc1cc(=O)oc2cc3c(cc12)OCCN3,-9,+,18,3,1,·
COc1cccc(/C=C(/C#N)c2nc3ccccc3[nH]2)c1OC(C)C(=O)O (stereo not given),2,3,19,0,-2,10
COc1ccc(OC)c(/C=N\NC(=O)c2ccc(=O)n(C)c2)c1,-4,11,22,2,-1,·
CCC(=Nc1ccccc1OC)C1=C(O)CC(c2ccccc2)CC1=O (stereo not given),2,1,4,0,-3,0
CCN(CC)c1ccc(C2=NNC(=O)CC2C)cc1[N+](=O)[O-] (stereo not given),-2,-6,31*,1,-2,8
CC(=NNC(=S)NCC(C)(C)C)c1cc(F)cc(F)c1O,·,·,·,·,·,0
COc1cc(OC)c(OC)cc1/C=C1\Oc2cc(OCC(=O)N3Cc4ccccc4C[C@H]3C(=O)O)ccc2C1=O,-12,-11,6,-7,12*,·
Cc1ccc(C(=O)N2N=C(c3ccc(NS(C)(=O)=O)cc3)CC2c2cccs2)cc1 (stereo not given),-5,1,26,0,-2,-24
S=c1[nH]nc(COc2ccccc2)n1N=Cc1ccco1,·,·,·,·,·,4
COc1ccc(C2C3C(=O)N(C(C)(C)C)C(=O)C3[C@]3(CC(C)C)C(=O)N(c4ccccc4)C(=O)N23)cc1 (stereo not given in full),·,·,·,·,·,9
CN(C)CCCN(C(=O)c1ccc2c(c1)CCCC2)c1nc2ccc(Cl)cc2s1,2,-1,8,-2,-4,38*
COc1cc(/C=C(\C#N)c2nc3ccc(C)cc3[nH]2)c([N+](=O)[O-])cc1OC,9,3,33*,1,4,·
O=C(NCCCN1CCOCC1)/C(=C/c1ccc(-c2cccc([N+](=O)[O-])c2)o1)NC(=O)c1ccccc1,·,-4,40*,·,-2,·
CC(=O)NNC(=O)c1sc(=S)n(C)c1C,-2,-4,33*,2,-4,-9
O=C(Nc1ccccc1)Nc1cccc(-c2cn3cccnc3n2)c1,-11,4,10,1,3,5
COCCNc1nc(NCCCN2CCCC2=O)c2sc(-c3ccccc3)cc2n1,·,16,31*,·,-11,·
SMILES,Rv3671c protease,FBA Mtb inh,GDH-TPI inh,UGM FP inh,FadD28 FP inh,Mtb hypoxia inh
CC1CCCC(C)N1N=C/C=C/c1ccccc1[N+](=O)[O-] (stereo not given),·,·,·,·,·,5
O=C(/C=C\c1ccco1)Nc1nc(-c2ccc3ccccc3c2)cs1,-168,2,36*,-2,-1,-5
CSC[C@H](NC(=O)COc1cc2c(c3oc(=O)cc(C)c13)CCC(C)(C)O2)C(=O)O,5,+,7,0,-5,7
Nc1nnc(/C=C/c2cccc([N+](=O)[O-])c2)s1,0,0,44*,-3,-2,0
COC(=O)[C@@]1(Cc2ccc(F)cc2)C2c3cc(C(=O)N(C)C)n(Cc4nc5ccccc5[nH]4)c3CC2CN1C(=O)c1ccccc1 (stereo not given in full),·,·,·,·,·,6
S=c1nccc(-c2ccc3c(c2)CCO3)[nH]1,1,4,49*,0,-2,·
COc1ccc(/C=C2\SC(=O)N(CC(=O)NCCCn3ccnc3)C2=O)cc1,-2,-2,43*,-2,1,3
CCCNC(=O)c1cc2c3ccccc3n(C)c2s1,-15,4,22,3,0,·
c1ccc(-c2nc3ccccc3nc2N2CCOCC2)cc1,5,15,15,-3,-1,·
Cc1ccc(/C=C2\SC(=S)N(c3c(C)n(C)n(-c4ccccc4)c3=O)C2=O)cc1,-1,-2,27,4,-2,-9
COc1cc(OC)c2c(=O)c(OC)c(-c3ccc(OC)c(OC)c3)oc2c1,-5,103*,22,-1,-3,·
COc1cc(C=NNC(=O)c2nnn(-c3nonc3N)c2C(C)C)ccc1OCc1ccccc1,·,·,·,·,·,-4
Cc1ccc(-c2cc(C(=O)O)c3sc(N4CCCCC4)nc3n2)cc1,-82,163*,14,1,-5,2
COc1cc2c(cc1OC)-c1cc3ccc4c(c3c[n+]1CC2)OCO4,-8,-1,35*,4,-2,2
Cc1nn(C(=O)c2cc3sccc3[nH]2)c(C)c1C,-7,-1,35*,0,-2,8
Cc1c(C(=O)NN=Cc2cccs2)nnn1-c1nonc1N,·,·,·,·,·,3
O=C(NCc1ccccc1)c1cc2ccc(O)cc2oc1=O,-7,+,0,-1,-2,2
CCc1cccc2c(C(=O)COC(=O)c3cnc(C)cn3)c[nH]c12,3,3,19,0,13*,11
CCCC1=NN2C(=N)/C(=C\c3ccc(SCc4ccco4)o3)C(=O)N=C2S1,-41,-5,9,-2,14*,·
Cc1cc(=O)oc2cc(OC(C)C(=O)NCC3CCC(C(=O)O)CC3)ccc12 (stereo not given),0,28*,18,1,-2,·
O=C(NC1CCC(=O)N(CCC(Sc2ccc(Br)cc2)c2ccccc2)CC1)OCc1ccccc1 (stereo not given),·,·,·,·,·,7
CC[C@H](C)/C=C(C)/C=C/C1=CC2=C(Cl)C(=O)[C@](C)(OC(C)=O)C(=O)C2=CO1,9,5,23,·,17*,·
Cc1cc(C)n2nc(SCC(=O)NN=Cc3ccc(F)cc3)nc2n1,·,·,·,·,·,8
O=C(c1ccco1)N1CCN(C(=O)c2cc(-c3ccccc3)nc3ccccc23)CC1,3,-1,5,0,0,0
CN(C)c1ccc(/C=C/C=NNc2nc(N3CCOCC3)nc(N3CCOCC3)n2)cc1,·,·,·,·,·,-2
